# Measurements published in PubChem BioAssay (EPA / NIEHS).
# Several values for one entry are separate records, joined by “and”; a condition that tells them apart may be missing. Equal values may be shown once. Inconclusive results are not listed. Some structures have more than one record in an assay (separate samples or runs), and their calls can disagree. Activity calls are given as the source filed them. The calls were made as follows, unless noted: active = hit-call score of the fitted dose curve at least 0.9, where 1 is the maximum; inconclusive = response in the unintended direction; inactive = score below 0.9.
# How the values were obtained:
# [1] = read-out: X-box binding protein 1 (XBP1), XBP1 (gene 7494); assay: LTEA_HepaRG_XBP1: Life Technologies and Expression Analysis (LTEA) Assay for X-box binding protein 1 (XBP1) using HepaRG (AID 2283540; active = hit-call score of the fitted dose curve at least 0.9, where 1 is the maximum; inactive = score below 0.9); conditions: mRNA level, 48 h; actives raise or lower the signal
# Procedure, shortened: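 Transcript levels of XBP1, measured by qRT-PCR and normalised to three housekeeping genes, were fitted bidirectionally relative to 0.5% DMSO controls. Human HepaRG cells received eight-point half-log dilutions from 100 uM for 48 h.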
# [2] = LTEA_HepaRG_LDH_cytotoxicity: Cytotoxicity Assessment in the Life Technologies and Expression Analysis (LTEA) Assay (AID 2283563);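 as to AC50: LDH activity released into spent culture medium as a marker of cell death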
# Procedure, shortened: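 Cells were thawed and plated for 48 h. Medium was then replaced with serum-free induction medium. Chemicals (8 half-log points, maximum 100 uM, 0.5% DMSO) were added in duplicate for 48 h, after which spent medium was assayed for LDH.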
# [3] = ATG_XTT_Cytotoxicity: Cytotoxicity Assessment in the Attagene TRANS-FACTORIAL HepG2 Assay (AID 2283584)
# Procedure, shortened: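 Cells: human HepG2, transiently transfected with MRTU reporter constructs. Exposure 24 h. Readout: XTT, cell number. Baseline/neg ctrl DMSO; loss-of-signal scored.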
# [4] = TOX21_p53_BLA_p2_viability: Viability Assessment in the Tox21 HCT-116 p53 Agonism Beta-lactamase Assay, Phase 2 (AID 2283591);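 also: compound exposure lasted 16 h at 37 °C; actives lower the ATP signal meaning cytotoxicity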
# Procedure, shortened: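 HCT-116 p53-bla cells (4000/well) rested 5 h at 37C, then received compounds in DMSO (217-fold dilution) for 16 h at 37C, 5% CO2. After the CCF4 read, CellTiter-Glo was added; ATP luminescence was read after 30 min at room temperature.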
# [5] = target: Cellular tumor antigen p53 (Homo sapiens) (UniProt P04637); assay: TOX21_p53_BLA_p2_ratio: Tox21 HCT-116 p53 Agonism Beta-lactamase Assay, Ratio, Phase 2 (AID 2283592)
# Chain of Cellular tumor antigen p53 (Homo sapiens) (P04637 whole entry, looked up): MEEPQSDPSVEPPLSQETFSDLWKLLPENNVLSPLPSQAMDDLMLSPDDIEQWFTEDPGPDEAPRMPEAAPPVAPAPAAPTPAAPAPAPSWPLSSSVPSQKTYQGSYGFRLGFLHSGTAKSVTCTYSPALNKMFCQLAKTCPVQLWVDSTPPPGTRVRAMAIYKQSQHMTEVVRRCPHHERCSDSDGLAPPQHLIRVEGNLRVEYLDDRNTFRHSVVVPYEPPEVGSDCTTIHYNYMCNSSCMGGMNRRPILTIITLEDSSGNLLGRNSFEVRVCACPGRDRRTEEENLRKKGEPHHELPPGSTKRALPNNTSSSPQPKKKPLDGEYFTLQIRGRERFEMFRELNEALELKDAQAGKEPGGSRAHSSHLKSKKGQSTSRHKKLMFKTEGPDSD
# Procedure, shortened: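 Plated HCT116 p53-bla cells (4000/well) received compound after 5 h, then 16 h at 37C/5% CO2. CCF4-AM added, 2 h RT. Ratio of 460 to 530 nm emission taken as the p53 reporter signal.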
# [6] = target: Cellular tumor antigen p53 (Homo sapiens) (UniProt P04637); assay: TOX21_p53_BLA_p3_ratio: Tox21 HCT-116 p53 Agonism Beta-lactamase Assay, Ratio, Phase 3 (AID 2283596)
# Procedure, shortened: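 Cells were seeded at 4000/well, rested 5 h at 37C, then dosed with DMSO compound solutions (217-fold dilution) for 16 h. CCF4-AM substrate was loaded for 2 h at room temperature, and the 460/530 nm emission ratio was fitted for gain of signal versus DMSO.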
# [7] = TOX21_p53_BLA_p4_viability: Viability Assessment in the Tox21 HCT-116 p53 Agonism Beta-lactamase Assay, Phase 4 (AID 2283597);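 also: hits lower the luminescence signal meaning cytotoxicity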
# Procedure, shortened: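 Readout: ATP luminescence (CellTiter-Glo), measured 30 min after reagent addition at RT. The reagent followed a 2 h CCF4-AM incubation, and the cells had been exposed to compound for 16 h at 37C.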
# [8] = TOX21_p53_BLA_p5_viability: Viability Assessment in the Tox21 HCT-116 p53 Agonism Beta-lactamase Assay, Phase 5 (AID 2283600)
# Procedure, shortened: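 Workflow: seed 4000 cells per well, wait 5 h, add compounds (DMSO, 217-fold dilution), incubate 16 h, load CCF4-AM 2 h, add CellTiter-Glo, read luminescence after 30 min.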
# [9] = target: Cellular tumor antigen p53 (Homo sapiens) (UniProt P04637); assay: TOX21_p53_BLA_p4_ratio: Tox21 HCT-116 p53 Agonism Beta-lactamase Assay, Ratio, Phase 4 (AID 2283601)
# Procedure, shortened: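 HCT116 cells carrying an inducible beta-lactamase reporter were plated at 4000 cells/well, rested 5 h, then exposed to compounds in DMSO (217-fold dilution) for 16 h at 37C. CCF4-AM substrate was loaded 2 h at room temperature; 460/530 nm emission ratio scored gain-of-signal versus DMSO.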
# [10] = Tanguay_ZF_120hpf_YSE_legacy: (Legacy) Oregon State University Tanguay Lab 120 Hour Post-fertilization zebrafish Assay for Yolk Sac Edema (AID 2283634);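 as to AC50: actives raise the incidence of yolk sac edema above the DMSO baseline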
# Procedure, shortened: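 Dechorionate (pronase, 4 hpf) → place one 6 hpf embryo per well → static compound exposure, sealed and foil-covered, 28C, to 120 hpf → record yolk sac edema as present or absent. Final DMSO 0.64%.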
# [11] = Tanguay_ZF_120hpf_AXIS_legacy: (Legacy) Oregon State University Tanguay Lab 120 Hour Post-fertilization zebrafish Assay for Body Axis Malformation (AID 2283635);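 as to AC50: potency for an increased fraction of larvae scored with body axis malformation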
# Procedure, shortened: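 Chorion is removed with pronase at 4 hpf, then single 6 hpf embryos are dosed (final DMSO 0.64%) and held statically at 28C in sealed, foil-covered plates. At 120 hpf body axis malformation is recorded as present or absent.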
# [12] = Tanguay_ZF_120hpf_EYE_legacy: (Legacy) Oregon State University Tanguay Lab 120 Hour Post-fertilization zebrafish Assay for Eye Malformation (AID 2283636);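 also: binary presence or absence of eye malformation scored by brightfield in 120 hpf larvae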
# Procedure, shortened: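 Static waterborne exposure of dechorionated zebrafish embryos (strain Tropical 5D), 6 to 120 hpf, sealed plates at 28C, 0.64% DMSO vehicle. Eye malformation is scored as a binary endpoint, with gain of signal analysed relative to DMSO.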
# [13] = Tanguay_ZF_120hpf_SNOU_legacy: (Legacy) Oregon State University Tanguay Lab 120 Hour Post-fertilization zebrafish Assay for Snout Malformation (AID 2283637)
# Procedure, shortened: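 Dechorionated zebrafish, individually housed from 6 hpf in covered, sealed wells at 28C with 0.64% DMSO vehicle, were examined at 120 hpf for snout malformation. Responses were binary and analysed positive-direction relative to DMSO.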
# [14] = Tanguay_ZF_120hpf_JAW_legacy: (Legacy) Oregon State University Tanguay Lab 120 Hour Post-fertilization zebrafish Assay for Jaw Malformation (AID 2283638);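 as to AC50: active means more embryos with jaw malformation than DMSO controls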
# Procedure, shortened: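 Steps: dechorionate 4 hpf embryos (pronase); plate 1/well at 6 hpf; add test chemical, 0.64% DMSO final; seal, cover, hold at 28C statically to 120 hpf; score jaw defect presence/absence microscopically. Dead embryos not scored.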
# [15] = Tanguay_ZF_120hpf_OTIC_legacy: (Legacy) Oregon State University Tanguay Lab 120 Hour Post-fertilization zebrafish Assay for Otic Vesicle Malformation (AID 2283639)
# Procedure, shortened: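 Binary scoring of otic vesicle defects at 120 hpf in zebrafish (Tropical 5D) held under static exposure at 28C, sealed and shaded, with final DMSO 0.64%. Embryos dying by 24 or 120 hpf excluded; fitted positively against DMSO.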
# [16] = Tanguay_ZF_120hpf_PE_legacy: (Legacy) Oregon State University Tanguay Lab 120 Hour Post-fertilization zebrafish Assay for Pericardial Edema (AID 2283640);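 as to AC50: potency for increased incidence of pericardial edema versus DMSO baseline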
# Procedure, shortened: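 Embryos from wild-type 5D adults were staged, then dosed in 0.64% DMSO. They were kept sealed in the dark at 28C until 120 hpf. Pericardial edema was then recorded as present or absent.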
# [17] = Tanguay_ZF_120hpf_BRAI_legacy: (Legacy) Oregon State University Tanguay Lab 120 Hour Post-fertilization zebrafish Assay for Brain Malformation (AID 2283641)
# Procedure, shortened: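 Wild-type 5D larvae, static waterborne exposure to 120 hpf, 28C, 0.64% v/v DMSO. Brightfield scoring of brain defects, binary; dead embryos excluded. Positive ctrl 5uM trimethyltin chloride.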
# [18] = TOX21_p53_BLA_p3_viability: Viability Assessment in the Tox21 HCT-116 p53 Agonism Beta-lactamase Assay, Phase 3 (AID 2283593);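 also: cells exposed to compound for 16 h before reading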
# Procedure, shortened: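 HCT-116 cells (4000/well) rested 5 h at 37C, then got DMSO compounds by pin tool (217-fold dilution) for 16 h at 37C, 5% CO2. After the bla read, CellTiter-Glo was added and luminescence read at 30 min, room temperature.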
# [19] = Tanguay_ZF_120hpf_MORT_legacy: (Legacy) Oregon State University Tanguay Lab 120 Hour Post-fertilization zebrafish Assay for Mortality (AID 2283633)
# Procedure, shortened: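 5D WT zebrafish, chorion removed 4 hpf; 1 embryo/well from 6 hpf; static exposure to 120 hpf, 28C, dark, sealed. Final DMSO 0.64%. Readout: binary mortality, brightfield, 24 + 120 hpf; DMSO as negative control.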
# [20] = target: Cellular tumor antigen p53 (Homo sapiens) (UniProt P04637); assay: TOX21_p53_BLA_p5_ratio: Tox21 HCT-116 p53 Agonism Beta-lactamase Assay, Ratio, Phase 5 (AID 2283599)
# Procedure, shortened: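 HCT-116 cells carrying a p53-inducible beta-lactamase reporter were seeded at 4000 cells/well and dosed after 5 h with compound in DMSO (217-fold dilution). After 16 h at 37C, CCF4-AM substrate was added for 2 h, and the 460/530 nm emission ratio was scored as gain-of-signal versus DMSO.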
smiles,measurement,setting,value
CN(C)c1ccc(C(=O)c2ccc(N(C)C)cc2)cc1,outcome,[1],inactive
same,outcome,[2],inactive
same,outcome,[3],inactive
same,outcome,[4],inactive
same,AC50,[5],748 nM (active) and 1.29 µM (active)
same,AC50,[6],826 nM (active) and 1.65 µM (active)
same,outcome,[7],inactive
same,outcome,[8],inactive
same,AC50,[9],907 nM (active) and 463 nM (active)
same,AC50,[10],25.4 µM (active)
same,AC50,[11],25.2 µM (active)
same,AC50,[12],8.23 µM (active)
same,AC50,[13],27.7 µM (active)
same,AC50,[14],23.4 µM (active)
same,AC50,[15],12.9 µM (active)
same,AC50,[16],22.7 µM (active)
Nc1ccc([N+](=O)[O-])cc1,outcome,[1],inactive
same,outcome,[2],inactive
same,outcome,[3],inactive
same,outcome,[4],inactive
same,outcome,[5],inactive
same,outcome,[6],inactive
same,outcome,[7],inactive
same,outcome,[8],inactive
same,outcome,[9],inactive
same,outcome,[10],inactive
same,outcome,[11],inactive
same,outcome,[12],inactive
same,outcome,[13],inactive
same,outcome,[14],inactive
same,outcome,[15],inactive
same,outcome,[16],inactive
same,outcome,[17],inactive
ClCCOCCCl,outcome,[1],inactive
same,outcome,[2],inactive
same,outcome,[4],inactive
same,outcome,[5],inactive
same,outcome,[18],inactive
same,outcome,[6],inactive
same,outcome,[7],inactive
same,outcome,[8],inactive
same,outcome,[9],inactive
same,outcome,[19],inactive
same,outcome,[11],inactive
same,outcome,[13],inactive
same,outcome,[14],inactive
same,outcome,[16],inactive
Cc1cc(N=Nc2ccccc2C)ccc1N,AC50,[1],4 µM (active)
same,AC50,[2],5.21 µM (active)
same,AC50,[4],81 µM (active)
same,outcome,[4],inactive
same,AC50,[5],73.1 µM (active)
same,outcome,[5],inactive
same,outcome,[6],inactive
same,AC50,[7],46.1 µM (active)
same,outcome,[7],inactive
same,AC50,[20],73.3 µM (active) and 76.2 µM (active)
same,outcome,[8],inactive
same,AC50,[9],74.4 µM (active)
same,outcome,[9],inactive
same,outcome,[19],inactive
same,outcome,[10],inactive
same,outcome,[11],inactive
same,outcome,[12],inactive
same,outcome,[13],inactive
same,outcome,[14],inactive
same,outcome,[15],inactive
same,AC50,[16],55.7 µM (active)
same,outcome,[17],inactive
C1=Cc2cccc3cccc1c23,outcome,[1],inactive
same,outcome,[2],inactive
same,outcome,[4],inactive
same,outcome,[5],inactive
same,outcome,[18],inactive
same,outcome,[6],inactive
same,outcome,[7],inactive
same,outcome,[8],inactive
same,outcome,[9],inactive
same,outcome,[19],inactive
same,outcome,[10],inactive
same,outcome,[11],inactive
same,outcome,[12],inactive
same,outcome,[13],inactive
same,outcome,[14],inactive
same,outcome,[15],inactive
same,outcome,[16],inactive
same,outcome,[17],inactive
O=P(OCCCl)(OCCCl)OCCCl,outcome,[1],inactive
same,outcome,[2],inactive
same,outcome,[3],inactive
same,outcome,[4],inactive
same,outcome,[5],inactive
same,outcome,[6],inactive
same,outcome,[7],inactive
same,outcome,[8],inactive
same,outcome,[9],inactive
same,outcome,[19],inactive
same,outcome,[10],inactive
same,outcome,[11],inactive
same,outcome,[12],inactive
same,outcome,[13],inactive
same,outcome,[14],inactive
same,outcome,[15],inactive
same,outcome,[17],inactive
Nc1cc(Cl)cc(C(=O)O)c1Cl,outcome,[1],inactive
same,outcome,[2],inactive
same,outcome,[3],inactive
same,outcome,[4],inactive
same,outcome,[5],inactive
same,outcome,[6],inactive
same,outcome,[7],inactive
same,outcome,[8],inactive
same,outcome,[9],inactive
same,outcome,[10],inactive
same,outcome,[11],inactive
same,outcome,[12],inactive
same,outcome,[13],inactive
same,outcome,[14],inactive
same,outcome,[16],inactive
